# Measured values published in ChEMBL document CHEMBL3988442, “University of Dundee, Small-Polar-MMV Screening Library” (2021).
# Biological target: Sialic acid-binding Ig-like lectin 9 (Homo sapiens) (UniProt Q9Y336)
# Assay: Hs-Siglec9 ALPHAscreen SOP 20170721
# Parameters: scale not given: direction of the effect not stated beside the values
# Settings: 10 µM
# Sequence of Sialic acid-binding Ig-like lectin 9 (Homo sapiens) (Q9Y336 whole entry): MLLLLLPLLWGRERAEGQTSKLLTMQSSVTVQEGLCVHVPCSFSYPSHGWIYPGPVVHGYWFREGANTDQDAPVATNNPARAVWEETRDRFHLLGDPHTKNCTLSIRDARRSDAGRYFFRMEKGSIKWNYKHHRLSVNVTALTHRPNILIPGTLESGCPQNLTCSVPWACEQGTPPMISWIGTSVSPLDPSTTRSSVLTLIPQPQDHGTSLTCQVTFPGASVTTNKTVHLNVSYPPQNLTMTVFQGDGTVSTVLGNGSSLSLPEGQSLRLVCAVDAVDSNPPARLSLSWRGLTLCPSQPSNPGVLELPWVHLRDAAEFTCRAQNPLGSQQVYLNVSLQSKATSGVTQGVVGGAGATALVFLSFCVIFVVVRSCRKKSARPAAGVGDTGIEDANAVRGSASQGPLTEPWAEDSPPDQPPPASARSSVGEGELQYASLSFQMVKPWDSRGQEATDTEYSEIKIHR
row,Compound,Percent Effect [%]
1,Cn1cnnc1C1CCCN(C(=O)c2cc(Cl)c3c(c2)OCO3)C1 (stereo not given),2.45
2,NC(=O)c1ccc(S(=O)(=O)NC(=O)COc2ccc3c(c2)CCC3)cc1,-3.01
3,Cc1ccccc1N1CCN(C(=O)c2ccc[nH]2)C(C)C1 (stereo not given),33.4
4,CC(C)c1cc(NC(=O)CN2CCC(N3CCNC3=O)CC2)on1,8.63
5,O=S(=O)(CCNC1CCc2ncnn2C1)c1ccccc1 (stereo not given),9.36
6,c1ccc(-c2nc(CN3CCOC(Cn4cccn4)C3)no2)cc1 (stereo not given),-2.67
7,COc1ncccc1CNC(=O)NCCNC(=O)c1ccco1,-3.85
8,c1cnc(N2CCC3(CC2)CN(CC2CC2)c2ccccc23)nc1,0.418
9,CN(C)S(=O)(=O)N1CCN(C(=O)c2ccc3ccn(C)c3c2)CC1,12
10,Cc1ccc(C(CNC(=O)NCc2cc[nH]n2)N2CCOCC2)o1 (stereo not given),-4.81
11,COCCc1noc(CN2CCCCC2Cn2cc(C)cn2)n1 (stereo not given),-0.235
12,O=C(COCc1ccccc1)N1CCC(OCc2cccnc2)CC1,2.89
13,CCc1n[nH]c(C2CN(C(=O)c3nc(C)ncc3Cl)CCO2)n1 (stereo not given),9.79
14,COc1cc(CNC(=O)C2CC(=O)N(C(C)C)C2)ccn1 (stereo not given),-1.27
15,O=C(Cc1cccs1)N1CC[C@H]2[C@@H]1CCC(=O)N2c1cccnc1,-3.71
16,CS(=O)(=O)NCc1ncn2c1CN(C(=O)CC1CCCC1)CCC2,-3.12
17,CCOCC1CC2(CCN(C(=O)c3ccccc3F)CC2)CO1 (stereo not given),-7.4
18,CCn1c(C)cc(C(=O)N2CCCC(n3nc(C)nc3C)C2)c1C (stereo not given),-10.5
19,Cc1cnn(CC2CCCN2CC(=O)Nc2cc(C)nn2C)c1 (stereo not given),5.19
20,O=C(c1ccco1)N1CCC2(CC1)C(=O)NCCN2CC1CC1,-3.06

row,Compound,Percent Effect [%]
1,COc1ccc(C(=O)N2C[C@@H](CN3CCOCC3)[C@@H](CO)C2)c(C)c1,14.3
2,O=C(c1ccc(F)cc1F)N1CC[C@H](O)[C@@H](N2CCOCC2)CC1,3.3
3,Cc1cnn(C(C)C2CC2)c1NC(=O)c1cnccn1 (stereo not given),0.592
4,COc1ncc(C2(O)CCN(Cc3ccccc3O)CC2)c(OC)n1,0.188
5,CC1CCCN(C(=O)c2cccc(CS(C)(=O)=O)c2)C1 (stereo not given),-22.1
6,O=C(Nc1cccnc1)[C@H]1C[C@H]2OCC[C@H]2N(C(=O)c2ccsc2)C1,13
7,CCC1CN(C(=O)c2ccc(Cl)cc2O)CCN1C(C)C (stereo not given),8.13
8,Cc1cnc(C(=O)N2CCCCC2c2[nH]ncc2S(C)(=O)=O)cn1 (stereo not given),4.14
9,CCN1C(=O)CCCC12CCCN(C(=O)c1conc1C)C2 (stereo not given),-5.23
10,COc1cc(C(=O)N2CCCS2(=O)=O)ccc1C,-1.38
11,Cc1ncsc1-c1nnc(C2CCN(CC3CCCCC3)CC2)o1,-11.6
12,CCn1cnnc1CNC(=O)N1CCOCC1,6.4
13,O=C1C(NCc2nnc3n2CCCC3)CCN1c1ccccc1 (stereo not given),-1.63
14,CC(NC(=O)CCn1cncn1)c1nnc2n1CCCCC2 (stereo not given),8.71
15,CC(=O)N1[C@H](CN(C)C)C[C@@H]2CN(C(=O)c3cccc(F)c3)CC[C@@H]21,-5.21
16,Cc1ccc(C(N)c2cccc(S(C)(=O)=O)c2)cc1 (stereo not given),8.28
17,COc1cccc2c1OCC(C(=O)N1CCN(S(C)(=O)=O)CC1)C2 (stereo not given),16.9
18,Cc1ccc(C(=O)N2C[C@@H](OCC3CCOCC3)[C@H]3OCCC[C@H]32)o1,0.662
19,CC(Cn1cccn1)NC(=O)N1CCN(Cc2cccs2)CC1 (stereo not given),-3.71
20,Cc1nc(C2CCCN(C(=O)CO)C2)cc(N2CCOCC2)n1 (stereo not given),22.8

# Tested on: Trypanosoma cruzi
# Assay: Trypanosoma cruzi phosphomannomutase and mannose-1-phosphate guanylyltransferase assay
# Type: functional
# Parameters: scale not given: direction of the effect not stated beside the values
# Settings: 10 µM
row,Compound,Percent Effect [%]
1,Cn1cnnc1C1CCCN(C(=O)c2cc(Cl)c3c(c2)OCO3)C1 (stereo not given),-5.02
2,NC(=O)c1ccc(S(=O)(=O)NC(=O)COc2ccc3c(c2)CCC3)cc1,8.54
3,Cc1ccccc1N1CCN(C(=O)c2ccc[nH]2)C(C)C1 (stereo not given),5.92
4,CC(C)c1cc(NC(=O)CN2CCC(N3CCNC3=O)CC2)on1,-6.16
5,O=S(=O)(CCNC1CCc2ncnn2C1)c1ccccc1 (stereo not given),0.746
6,c1ccc(-c2nc(CN3CCOC(Cn4cccn4)C3)no2)cc1 (stereo not given),-3.01
7,COc1ncccc1CNC(=O)NCCNC(=O)c1ccco1,6.83
8,c1cnc(N2CCC3(CC2)CN(CC2CC2)c2ccccc23)nc1,2.81
9,CN(C)S(=O)(=O)N1CCN(C(=O)c2ccc3ccn(C)c3c2)CC1,5.72
10,Cc1ccc(C(CNC(=O)NCc2cc[nH]n2)N2CCOCC2)o1 (stereo not given),-4.04
11,COCCc1noc(CN2CCCCC2Cn2cc(C)cn2)n1 (stereo not given),3.85
12,O=C(COCc1ccccc1)N1CCC(OCc2cccnc2)CC1,-4.95
13,CCc1n[nH]c(C2CN(C(=O)c3nc(C)ncc3Cl)CCO2)n1 (stereo not given),-2.24
14,COc1cc(CNC(=O)C2CC(=O)N(C(C)C)C2)ccn1 (stereo not given),-1.22
15,O=C(Cc1cccs1)N1CC[C@H]2[C@@H]1CCC(=O)N2c1cccnc1,-1.31
16,CS(=O)(=O)NCc1ncn2c1CN(C(=O)CC1CCCC1)CCC2,-4.77
17,CCOCC1CC2(CCN(C(=O)c3ccccc3F)CC2)CO1 (stereo not given),-3.41
18,CCn1c(C)cc(C(=O)N2CCCC(n3nc(C)nc3C)C2)c1C (stereo not given),7.23
19,Cc1cnn(CC2CCCN2CC(=O)Nc2cc(C)nn2C)c1 (stereo not given),2.8
20,O=C(c1ccco1)N1CCC2(CC1)C(=O)NCCN2CC1CC1,-8.08

row,Compound,Percent Effect [%]
1,COc1ccc(C(=O)N2C[C@@H](CN3CCOCC3)[C@@H](CO)C2)c(C)c1,7.47
2,O=C(c1ccc(F)cc1F)N1CC[C@H](O)[C@@H](N2CCOCC2)CC1,-1.58
3,Cc1cnn(C(C)C2CC2)c1NC(=O)c1cnccn1 (stereo not given),1.07
4,COc1ncc(C2(O)CCN(Cc3ccccc3O)CC2)c(OC)n1,1.58
5,CC1CCCN(C(=O)c2cccc(CS(C)(=O)=O)c2)C1 (stereo not given),2.72
6,O=C(Nc1cccnc1)[C@H]1C[C@H]2OCC[C@H]2N(C(=O)c2ccsc2)C1,4.58
7,CCC1CN(C(=O)c2ccc(Cl)cc2O)CCN1C(C)C (stereo not given),6.5
8,Cc1cnc(C(=O)N2CCCCC2c2[nH]ncc2S(C)(=O)=O)cn1 (stereo not given),-0.986
9,CCN1C(=O)CCCC12CCCN(C(=O)c1conc1C)C2 (stereo not given),-3.75
10,COc1cc(C(=O)N2CCCS2(=O)=O)ccc1C,4.82
11,Cc1ncsc1-c1nnc(C2CCN(CC3CCCCC3)CC2)o1,-1.97
12,CCn1cnnc1CNC(=O)N1CCOCC1,-3.41
13,O=C1C(NCc2nnc3n2CCCC3)CCN1c1ccccc1 (stereo not given),8.17
14,CC(NC(=O)CCn1cncn1)c1nnc2n1CCCCC2 (stereo not given),5.04
15,CC(=O)N1[C@H](CN(C)C)C[C@@H]2CN(C(=O)c3cccc(F)c3)CC[C@@H]21,-3.19
16,Cc1ccc(C(N)c2cccc(S(C)(=O)=O)c2)cc1 (stereo not given),-1.81
17,COc1cccc2c1OCC(C(=O)N1CCN(S(C)(=O)=O)CC1)C2 (stereo not given),6.69
18,Cc1ccc(C(=O)N2C[C@@H](OCC3CCOCC3)[C@H]3OCCC[C@H]32)o1,4.58
19,CC(Cn1cccn1)NC(=O)N1CCN(Cc2cccs2)CC1 (stereo not given),5.42
20,Cc1nc(C2CCCN(C(=O)CO)C2)cc(N2CCOCC2)n1 (stereo not given),9.02
